Experimental data published in PubChem BioAssay AID1671202 (University of Kansas High Throughput Screening Laboratory, 2021).
In all, about 190,000 compounds went through this assay and about 6,900 (3.6%) were called active. Rule as the data show it: active = inhibition above about 50%; inactive = the rest. The entries come from a sample that favours actives as a whole.

Molecular target: Huntingtin (Homo sapiens) (UniProt P42858)
Assay: mutant huntingtin-calmodulin interaction inhibitors – biochemical, AlphaScreen, primary screen (AID 1671202);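 also: 0% = both proteins with DMSO and 100% = one protein alone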
Conditions: AlphaScreen His-mHTT/GST-CaM binding, luminescence; at 15 µM, hits give high values

Huntingtin (Homo sapiens), sequence (P42858 whole entry, looked up, stated change not applied): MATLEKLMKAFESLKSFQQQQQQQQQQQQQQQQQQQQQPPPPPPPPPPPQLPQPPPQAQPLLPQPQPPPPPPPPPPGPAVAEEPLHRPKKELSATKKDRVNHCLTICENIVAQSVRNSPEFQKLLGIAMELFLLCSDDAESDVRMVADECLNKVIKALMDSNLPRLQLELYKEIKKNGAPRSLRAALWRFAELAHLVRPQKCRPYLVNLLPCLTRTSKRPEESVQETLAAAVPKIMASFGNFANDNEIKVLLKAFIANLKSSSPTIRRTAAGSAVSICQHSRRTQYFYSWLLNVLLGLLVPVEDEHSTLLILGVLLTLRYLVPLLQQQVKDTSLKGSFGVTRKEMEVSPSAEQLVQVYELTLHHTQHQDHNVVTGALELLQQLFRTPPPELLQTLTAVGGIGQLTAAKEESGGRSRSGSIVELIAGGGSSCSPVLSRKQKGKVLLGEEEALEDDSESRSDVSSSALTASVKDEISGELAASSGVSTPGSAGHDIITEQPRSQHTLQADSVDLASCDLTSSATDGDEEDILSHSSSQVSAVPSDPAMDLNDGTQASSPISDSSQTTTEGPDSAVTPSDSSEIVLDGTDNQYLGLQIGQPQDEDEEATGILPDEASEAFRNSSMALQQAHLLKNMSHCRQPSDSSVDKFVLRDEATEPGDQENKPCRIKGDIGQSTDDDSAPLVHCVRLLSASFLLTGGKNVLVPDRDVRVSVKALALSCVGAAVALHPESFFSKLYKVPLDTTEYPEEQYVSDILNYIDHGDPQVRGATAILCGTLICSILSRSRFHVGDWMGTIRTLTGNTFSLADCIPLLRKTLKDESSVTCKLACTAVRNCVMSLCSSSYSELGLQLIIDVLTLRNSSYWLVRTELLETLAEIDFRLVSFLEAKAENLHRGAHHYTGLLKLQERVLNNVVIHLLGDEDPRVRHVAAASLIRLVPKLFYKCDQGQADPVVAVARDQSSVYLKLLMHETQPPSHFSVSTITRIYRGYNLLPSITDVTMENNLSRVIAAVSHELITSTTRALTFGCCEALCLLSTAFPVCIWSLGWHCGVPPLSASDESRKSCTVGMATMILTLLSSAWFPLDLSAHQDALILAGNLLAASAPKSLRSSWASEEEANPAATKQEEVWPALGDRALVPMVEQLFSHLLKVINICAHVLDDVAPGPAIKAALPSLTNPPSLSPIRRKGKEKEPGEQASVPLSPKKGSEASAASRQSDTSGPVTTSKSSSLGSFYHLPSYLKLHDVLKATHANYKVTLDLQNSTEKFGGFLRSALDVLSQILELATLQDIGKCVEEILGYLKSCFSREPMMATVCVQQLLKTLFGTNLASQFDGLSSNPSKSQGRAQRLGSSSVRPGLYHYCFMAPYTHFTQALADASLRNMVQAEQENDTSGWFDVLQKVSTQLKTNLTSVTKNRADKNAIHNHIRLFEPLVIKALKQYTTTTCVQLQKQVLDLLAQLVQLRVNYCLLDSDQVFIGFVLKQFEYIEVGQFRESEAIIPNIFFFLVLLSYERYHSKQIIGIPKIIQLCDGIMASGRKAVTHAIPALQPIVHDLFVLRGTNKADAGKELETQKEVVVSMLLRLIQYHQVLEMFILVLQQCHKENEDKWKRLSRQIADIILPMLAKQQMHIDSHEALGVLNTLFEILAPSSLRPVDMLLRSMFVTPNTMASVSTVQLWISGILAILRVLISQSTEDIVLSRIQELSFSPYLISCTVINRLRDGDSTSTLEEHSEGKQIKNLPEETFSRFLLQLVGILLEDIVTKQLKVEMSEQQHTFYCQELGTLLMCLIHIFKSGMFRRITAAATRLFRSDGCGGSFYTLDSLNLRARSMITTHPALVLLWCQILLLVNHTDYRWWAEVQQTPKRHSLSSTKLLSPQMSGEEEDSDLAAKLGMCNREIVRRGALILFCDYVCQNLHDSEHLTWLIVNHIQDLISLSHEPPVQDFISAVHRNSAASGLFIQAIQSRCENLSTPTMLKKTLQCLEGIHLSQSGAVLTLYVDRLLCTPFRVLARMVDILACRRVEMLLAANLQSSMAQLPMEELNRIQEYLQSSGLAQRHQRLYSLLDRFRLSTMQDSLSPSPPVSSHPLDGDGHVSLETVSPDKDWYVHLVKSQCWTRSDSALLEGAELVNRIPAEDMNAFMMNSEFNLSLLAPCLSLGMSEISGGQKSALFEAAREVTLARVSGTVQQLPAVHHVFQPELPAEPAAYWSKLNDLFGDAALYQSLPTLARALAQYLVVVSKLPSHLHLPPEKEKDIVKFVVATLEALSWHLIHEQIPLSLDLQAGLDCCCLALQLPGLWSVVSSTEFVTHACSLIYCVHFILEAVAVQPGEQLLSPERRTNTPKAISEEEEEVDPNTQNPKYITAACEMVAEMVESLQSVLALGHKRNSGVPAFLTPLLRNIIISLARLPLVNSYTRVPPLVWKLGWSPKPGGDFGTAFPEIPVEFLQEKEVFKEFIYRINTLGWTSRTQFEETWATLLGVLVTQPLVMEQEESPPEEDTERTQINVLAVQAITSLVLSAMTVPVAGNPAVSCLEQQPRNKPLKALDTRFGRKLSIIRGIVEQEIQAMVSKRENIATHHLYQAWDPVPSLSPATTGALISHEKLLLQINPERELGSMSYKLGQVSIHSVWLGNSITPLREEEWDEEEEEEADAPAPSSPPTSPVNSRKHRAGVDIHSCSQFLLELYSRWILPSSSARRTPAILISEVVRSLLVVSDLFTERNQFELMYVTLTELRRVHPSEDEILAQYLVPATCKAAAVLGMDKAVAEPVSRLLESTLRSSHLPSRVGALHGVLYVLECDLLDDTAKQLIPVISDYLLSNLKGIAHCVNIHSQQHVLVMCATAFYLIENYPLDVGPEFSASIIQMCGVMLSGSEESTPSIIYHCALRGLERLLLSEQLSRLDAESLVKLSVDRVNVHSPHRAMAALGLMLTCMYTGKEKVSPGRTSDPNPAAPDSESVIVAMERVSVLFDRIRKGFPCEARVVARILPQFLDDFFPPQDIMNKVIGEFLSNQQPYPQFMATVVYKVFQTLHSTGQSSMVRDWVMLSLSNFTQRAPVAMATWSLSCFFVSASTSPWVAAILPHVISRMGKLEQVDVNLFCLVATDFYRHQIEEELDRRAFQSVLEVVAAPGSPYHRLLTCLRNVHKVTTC

**Q.** With Cc1ccc(COCc2nn(C)c3c2CN(C(=O)Nc2cccc(C)c2)CC3)cc1 as the molecule, how does the inhibition read?
**A.** 30.3% (inactive)

**Q.** Which inhibition does the source give for COc1cccc2sc(N(C)CC(=O)Nc3nc(C)cs3)nc12 here?
**A.** -3% (inactive)

**Q.** For Cc1nc(NC(=O)Cc2csc(NC(=O)c3ncccn3)n2)sc1C, which inhibition is on record?
**A.** 98% (active)

**Q.** Which inhibition does the source give for COc1cccc(C2CC(c3cccc(Cl)c3)n3nc(N)nc3N2)c1 (stereo not drawn) here?
**A.** 30.3% (inactive)

**Q.** How did the inhibition turn out when CC1CN(C(=O)COc2cccc3c2OC(C)(C)C3)CC(C)O1 (stereo not drawn) was run?
**A.** 1.8% (inactive)

**Q.** How did the inhibition turn out when COc1cc(CN2CCN(CCO)CC2)c([N+](=O)[O-])cc1OC was run?
**A.** 1.8% (inactive)

**Q.** Which inhibition does the source give for COc1ccc(-c2cc3nc4c(c(=O)n3[nH]2)CN(C(=O)c2ccc(C)nc2)CC4)cc1 here?
**A.** 1.93% (inactive)

**Q.** With O=C(CN1C(=O)CCC1=O)N1CCC(Oc2nc3ccc(F)cc3s2)CC1 as the molecule, how does the inhibition read?
**A.** -3.4% (inactive)

**Q.** For CN(C)c1ccc(C(=O)N2N=C(c3ccc(Br)cc3)CC2(O)C(F)(F)F)cc1 (stereo not drawn), which inhibition is on record?
**A.** 13% (inactive)

**Q.** How did the inhibition turn out when COc1ccc(C2CC(=O)C(C=Nc3cc(Cl)ccc3O)=C(O)C2)cc1 (stereo not drawn) was run?
**A.** 4% (inactive)

**Q.** With CCCC(=O)NC(Nc1ccccc1OC)C(Cl)(Cl)Cl (stereo not drawn) as the molecule, how does the inhibition read?
**A.** -3% (inactive)

**Q.** With Cc1ccc2c(c1)OCC(=O)N2Cc1nc(-c2ccc(C)c(C)c2)no1 as the molecule, how does the inhibition read?
**A.** -15.9% (inactive)

**Q.** For CC(C)C(=O)Nc1ccc(N2CCCN(C(=O)C3CC3)CC2)nc1, which inhibition is on record?
**A.** -1% (inactive)

**Q.** With O=C(NCc1ccc(F)cc1)C1CCN(c2cnn(Cc3ccccc3)c(=O)c2)CC1 as the molecule, how does the inhibition read?
**A.** 2.29% (inactive)

**Q.** With N#C/C(=C\c1ccc(F)cc1)c1nc(-c2cc3ccccc3oc2=O)cs1 as the molecule, how does the inhibition read?
**A.** -8% (inactive)

**Q.** How did the inhibition turn out when Cc1cc2c(N3CCC(C(=O)Nc4cccc(F)c4)CC3)nccc2s1 was run?
**A.** 45.2% (inactive)

**Q.** Which inhibition does the source give for COc1ccc2nc(SCC(=O)NCc3cccs3)[nH]c2c1 here?
**A.** -2% (inactive)

**Q.** C=CCN(CC=C)S(=O)(=O)c1ccc(C(=O)Nc2nnc(-c3ccc(F)cc3)o2)cc1 was tested. Which inhibition did it give?
**A.** 6% (inactive)

**Q.** How did the inhibition turn out when CCOc1ccc(C(=O)Nc2cc([N+](=O)[O-])ccc2C)cc1 was run?
**A.** -0.3% (inactive)

**Q.** For CCc1ccc(S(=O)(=O)N=C2C=C(Nc3ccc(OC)cc3)C(=O)c3ccccc32)cc1, which inhibition is on record?
**A.** 91% (active)

**Q.** With COc1cccc(CCC(=O)N2CCCN(c3ncccc3-c3nc(C4CC4)no3)CC2)c1 as the molecule, how does the inhibition read?
**A.** -31.2% (inactive)

**Q.** How did the inhibition turn out when Cc1c(NC(=O)c2c([N+](=O)[O-])cnn2C)c(=O)n(-c2ccccc2)n1C was run?
**A.** -3% (inactive)

**Q.** Which inhibition does the source give for Cn1nc(COc2ccccc2)c2c1CCN(C(=O)c1ccoc1)C2 here?
**A.** 3.9% (inactive)

**Q.** O=C(N=c1sccn1CC(=O)N1CCCC1)c1ccccc1Cl was tested. Which inhibition did it give?
**A.** 7% (inactive)

**Q.** With CCCNC(=O)C1CCN(Cc2c(C)n(CC)c3ccccc23)CC1 as the molecule, how does the inhibition read?
**A.** 7.5% (inactive)

**Q.** With O=C(c1ccc(F)cc1)N1CCC(N2CCC(C(=O)N3CCCCC3)CC2)CC1 as the molecule, how does the inhibition read?
**A.** -3.3% (inactive)

**Q.** COc1ccc(C2SCCN2C(=O)c2cc3ccccc3oc2=O)cc1 (stereo not drawn) was tested. Which inhibition did it give?
**A.** 0% (inactive)

**Q.** CC1(C(=O)NCC2CCCO2)CCC(=O)N1Cc1cccs1 (stereo not drawn) was tested. Which inhibition did it give?
**A.** 3% (inactive)

**Q.** Which inhibition does the source give for Cc1nnc2cc(N3CCN(Cc4ccc(C(C)C)cc4)CC3)cnn12 here?
**A.** 63.7% (active)

**Q.** Which inhibition does the source give for Cc1ccc(-c2ccc(CN3C(C)C(=O)N(Cc4cn(CCC5OCCCO5)nn4)CCS3(=O)=O)cc2)cc1 (stereo not drawn) here?
**A.** -4% (inactive)

**Q.** How did the inhibition turn out when O=C(COc1ccc(Br)cc1)Nc1ccccc1C(F)(F)F was run?
**A.** -57% (inactive)

**Q.** Which inhibition does the source give for COc1ccc(C)cc1NC(=O)N1CCC2(CC1)Nc1cc(F)ccc1-n1cccc12 here?
**A.** 54% (active)

**Q.** With Cc1cc(C(=O)NCc2ccc(C)o2)c2cccc(-c3cccs3)c2n1 as the molecule, how does the inhibition read?
**A.** -56.5% (inactive)

**Q.** With CC1=C(C#N)C(=O)N(CC(C)O)C(=O)/C1=C\c1ccc(-c2cccc(Cl)c2Cl)o1 (stereo not drawn) as the molecule, how does the inhibition read?
**A.** 93% (active)

**Q.** O=C(c1cccc(Cl)c1)N1CCN(Cc2ccccc2)CC1 was tested. Which inhibition did it give?
**A.** 4.6% (inactive)

**Q.** COc1ccc(C2=NN(C(=O)CN3CCN(C)CC3)C(c3ccccc3C)C2)cc1 (stereo not drawn) was tested. Which inhibition did it give?
**A.** 42% (inactive)

**Q.** With CCn1cc(-c2ccccc2)cc1C(=O)NCc1ccccn1 as the molecule, how does the inhibition read?
**A.** 47.4% (inactive)

**Q.** How did the inhibition turn out when COc1cccc(NC(=O)C2(c3ccccc3)CCOCC2)c1 was run?
**A.** 1.7% (inactive)

**Q.** CN1CCC(NC(=O)C2CCN(c3nc4ccc(-c5ccsc5)nc4s3)CC2)CC1 was tested. Which inhibition did it give?
**A.** 70.8% (active)

**Q.** For O=C1c2cccc(N3CCCCC3)c2C(=O)c2cccc(Cl)c21, which inhibition is on record?
**A.** 98% (active)

**Q.** For CC(C)(C)C(=O)NCCC(O)C1CC1 (stereo not drawn), which inhibition is on record?
**A.** -4% (inactive)

**Q.** For COc1ccc(OC)c(NC(=O)N2CCc3cn(CC(C)C)c4cccc(c34)C2)c1, which inhibition is on record?
**A.** 69.3% (active)

**Q.** Which inhibition does the source give for COc1cccc(Nc2ncc3c(n2)CCN(Cc2ccc(F)c(F)c2)C3)c1 here?
**A.** 33.9% (inactive)

**Q.** For N#Cc1ccc(C(=O)N2CCCC(c3ccnc(Nc4ccccc4)n3)C2)cc1 (stereo not drawn), which inhibition is on record?
**A.** -5.02% (inactive)

**Q.** How did the inhibition turn out when COc1ccc(C=C2Oc3c(ccc(OC(=O)N4CCOCC4)c3C)C2=O)cc1OC was run?
**A.** 1.6% (inactive)

**Q.** COc1ccc(CC(=O)NC(c2ccccc2)c2ccccc2)cc1OC was tested. Which inhibition did it give?
**A.** 53.3% (active)

**Q.** COc1ccc(NC(=O)C2=C(C)Nc3ncnn3C2c2cc(OC)c(OC)cc2OC)cc1 (stereo not drawn) was tested. Which inhibition did it give?
**A.** 0% (inactive)

**Q.** COc1cccc(CN2CCOCC2)c1OC was tested. Which inhibition did it give?
**A.** -5.1% (inactive)
